These results are taken from PubChem BioAssay (EPA / NIEHS).

The source made the active and inactive calls. How the source made its calls: active means hit-call score of the fitted dose curve at least 0.9, where 1 is the maximum; inactive means score below 0.9.

Assay [1] in a line: APR_HepG2_CellCycleArrest_24hr: Apredica 24-hour HepG2 Assay for Cell Cycle Arrest (AID 2282905).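 Further: cell cycle arrest scored as ratio of 2N to 4N nuclear DNA content.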 Conditions: imaging, actives raise or lower the signal. An outline of the steps: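 Cell cycle arrest is scored from nuclear DNA content measured by high-content imaging of Hoechst 33342-stained HepG2 cells following 24-hour treatment at ten concentrations up to 200 uM, with DMSO as baseline.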

Assay [2] can be described thus: APR_HepG2_NuclearSize_24hr: Apredica 24-hour HepG2 Assay for Nuclear Size (AID 2282907). The note with it: high-content imaging, actives raise or lower the signal. The method in brief:
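Compounds in DMSO (final 0.5%) were added to human HepG2 hepatoma cells at ten concentrations up to 200 uM for 24 hr. Fixed nuclei were stained with Hoechst 33342, and nuclear diameter was quantified from automated images.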

A short description of assay [3]: APR_HepG2_CellLoss_24hr: Apredica 24-hour HepG2 Assay for Cell Loss (AID 2282908).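 On AC50: fit in both directions so a hit may be cell loss or gain.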 Conditions: high-content imaging. An outline of the steps: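 Cell number is quantified by fluorescence imaging of Hoechst 33342-stained nuclei following dosing at 0.39–200 uM in 0.5% DMSO. Curves are fitted in both directions from the DMSO baseline.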
The nature of assay [4]: APR_HepG2_MicrotubuleCSK_24hr: Apredica 24-hour HepG2 Assay for Microtubule CSK Stabilty (AID 2282909). Conditions: HepG2 microtubule cytoskeleton imaging, actives raise or lower the signal. The method in brief: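 Steps: dose HepG2 for 24 h (0.39–200 uM, 0.5% DMSO); fix 30 min in 3.7% formaldehyde at room temperature; permeabilize; stain alpha-tubulin 60 min; image microtubule cytoskeleton at 20x. Signal change fitted in both directions relative to DMSO.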

Assay [5] can be described thus: APR_HepG2_MitoticArrest_24hr: Apredica 24-hour HepG2 Assay for Mitotic Arrest (AID 2282910). The note with it: high-content imaging, actives raise or lower the signal. An outline of the steps: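 HepG2 human liver cells were exposed to compounds at 0.39–200 uM (10 concentrations, duplicate) in 0.5% v/v DMSO for 24 hr, then fixed and immunostained for phospho-histone H3 with Hoechst 33342. Mitotic arrest came from HCS fluorescent imaging, fitted bidirectionally against DMSO.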

The nature of assay [6]: APR_HepG2_MitoMembPot_24hr: Apredica 24-hour HepG2 Assay for Mitochondrial Membrane Potential (AID 2282911). The note with it: imaging, actives raise or lower the signal. The method in brief:
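HepG2 cells exposed 24 h to 0.39–200 uM compounds in duplicate, 0.5% v/v DMSO final. MitoTracker Red CMXRos 250 nM loaded 30 min before formaldehyde fixation; high-content imaging at 20x, bidirectional fit versus DMSO.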

Assay [7] can be described thus: APR_HepG2_MitoMass_24hr: Apredica 24-hour HepG2 Assay for Mitochondrial Mass (AID 2282912). Conditions: high-content imaging, actives raise or lower the signal. The method in brief:
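The liver line HepG2 was dosed in duplicate across a 0.39–200 uM series, with final DMSO held at 0.5% v/v, and harvested at 24 hr. High-content imaging measured mitochondrial dye staining.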

Assay [8] is described as follows: APR_HepG2_CellCycleArrest_72hr: Apredica 72-hour HepG2 Assay for Cell Cycle Arrest (AID 2282914). Conditions: high-content imaging, actives raise or lower the signal. An outline of the steps: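 HepG2 cells exposed 72 h in duplicate to 0.39–200 uM compound, 0.5% DMSO final. Formaldehyde-fixed, Hoechst 33342-stained nuclei imaged at 20x, six fields per well; DNA content per valid cell quantified by cell-cycle image analysis, bidirectional fit versus DMSO.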

Assay [9] is described as follows: APR_HepG2_CellLoss_72hr: Apredica 72-hour HepG2 Assay for Cell Loss (AID 2282915). The note with it: high-content imaging. The method in brief: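 HepG2 cells were exposed for 72 hr to compounds at 0.39–200 uM (ten concentrations, duplicate) in 0.5% v/v final DMSO. Nuclei were stained with Hoechst 33342 after 3.7% formaldehyde fixation, imaged at 20x, and counted; fits bidirectional versus DMSO.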

Assay [10] is described as follows: APR_HepG2_P-H2AX_72hr: Apredica 72-hour HepG2 Assay for H2AX Phosphorylation (AID 2282916).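 Further: phospho-histone H2A.x immunostain intensity per cell marking DNA damage.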 Conditions: imaging, actives raise or lower the signal. An outline of the steps:
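Following 72 hr treatment with 0.39–200 uM compound, HepG2 cells were formaldehyde-fixed, permeabilized and stained for phospho-H2A.x; signal was measured by high-content imaging and fitted bidirectionally against DMSO controls.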

Assay [11] is described as follows: APR_HepG2_MitoMembPot_72hr: Apredica 72-hour HepG2 Assay for Mitochondrial Membrane Potential (AID 2282917). The note with it: imaging, actives raise or lower the signal. The method in brief: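 HepG2 cells exposed 72 h to compounds at 0.39–200 uM (0.5% v/v DMSO, duplicates); MitoTracker Red CMXRos 250 nM loaded 30 min before 3.7% formaldehyde fixation, imaged by HCS fluorescence. Bidirectional fit versus DMSO.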

The nature of assay [12]: APR_HepG2_MitoticArrest_72hr: Apredica 72-hour HepG2 Assay for Mitotic Arrest (AID 2282918). The note with it: high-content imaging, actives raise or lower the signal. An outline of the steps:
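HepG2 cells treated 72 h at 0.39–200 uM, 0.5% DMSO final; formaldehyde-fixed, stained with Hoechst 33342 and phospho-histone H3 antibody, imaged by high-content fluorescence; bidirectional fit versus DMSO.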

Assay [13] can be described thus: APR_HepG2_MicrotubuleCSK_72hr: Apredica 72-hour HepG2 Assay for Microtubule CSK Stabilty (AID 2282919). The note with it: HepG2 microtubule cytoskeleton, high-content imaging, actives raise or lower the signal. An outline of the steps: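 HepG2 human liver cells were dosed for 72 h at ten concentrations from 0.39 to 200 uM in duplicate (0.5% v/v DMSO final). Fixed, permeabilized cells were immunostained for alpha-tubulin (Cy5) with a Hoechst counterstain and imaged at 20x.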

Assay [14] in a line: APR_HepG2_P-H2AX_24hr: Apredica 24-hour HepG2 Assay for H2AX Phosphorylation (AID 2282920). Conditions: high-content imaging, actives raise or lower the signal. An outline of the steps: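 HepG2 cells dosed 24 h at 0.39–200 uM (10 points, duplicate, 0.5% DMSO final). Formaldehyde-fixed and permeabilized, then immunostained for phospho-H2A.x with Hoechst. Fluorescence quantified by high-content imaging, fitted bidirectionally versus DMSO.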

Assay [15] can be described thus: APR_HepG2_StressKinase_72hr: Apredica 72-hour HepG2 Assay for Stress Kinase (AID 2282921). Conditions: HepG2 stress kinase (phospho-c-Jun) imaging, actives raise or lower the signal. The method in brief: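 Fluorescence intensity of Cy3-tagged anti-phospho-c-Jun antibody, quantified per cell from Hoechst-defined nuclei across six images per well, served as the read-out following 72 h exposure (0.39–200 uM, 0.5% v/v DMSO).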

Assay [16] is described as follows: APR_HepG2_StressKinase_24hr: Apredica 24-hour HepG2 Assay for Stress Kinase (AID 2282922). The note with it: HepG2 stress kinase (phospho-c-Jun) imaging, actives raise or lower the signal. The method in brief:
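HepG2 cells exposed 24 hr to compound at 0.39–200 uM (10 concentrations, duplicate), 0.5% v/v DMSO final. Fixed in 3.7% formaldehyde, permeabilized with Triton X-100, immunolabeled for phospho-c-Jun with Hoechst 33342; HCS fluorescence imaging, bidirectional fit versus DMSO.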

Assay [17] can be described thus: APR_HepG2_MitoMass_72hr: Apredica 72-hour HepG2 Assay for Mitochondrial Mass (AID 2282924).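 Further: MitoTracker Red CMXRos stain intensity per cell imaged as mitochondrial mass.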 The note with it: high-content imaging, actives raise or lower the signal. An outline of the steps: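 HepG2 cells were exposed for 72 hr to compounds at 0.39–200 uM (ten concentrations, duplicate, 0.5% v/v DMSO final). Live cells were stained with 250 nM MitoTracker Red CMXRos for 30 min, then fixed in 3.7% formaldehyde and imaged by HCS fluorescence.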

Assay [18] can be described thus: APR_HepG2_NuclearSize_72hr: Apredica 72-hour HepG2 Assay for Nuclear Size (AID 2282925). The note with it: high-content imaging, actives raise or lower the signal. An outline of the steps:
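HepG2 cells were exposed to compounds at ten concentrations from 0.39 to 200 uM (duplicate, 0.5% DMSO final) for 72 hr. After fixation in 3.7% formaldehyde, nuclei were stained with Hoechst 33342 (2 ug/mL) and imaged at 20x.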

Assay [19] in a line: APR_HepG2_p53Act_24hr: Apredica 24-hour HepG2 Assay for p53 Activation (AID 2282913).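 Further: p53 protein immunofluorescence averaged per cell in HepG2 with Hoechst nuclei.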 The note with it: high-content imaging, actives raise or lower the signal. The method in brief: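 HepG2 cells exposed 24 h to compounds at 0.39–200 uM in duplicate, 0.5% v/v DMSO final; fixed, permeabilized, stained with anti-p53 antibody and Hoechst 33342; fluorescence imaging; bidirectional curve fit versus DMSO.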

Assay [20] can be described thus: APR_HepG2_p53Act_72hr: Apredica 72-hour HepG2 Assay for p53 Activation (AID 2282923).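 Further: average cellular p53 protein immunofluorescence intensity in HepG2 cells.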 Conditions: high-content imaging, actives raise or lower the signal. An outline of the steps: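 HepG2 monolayers receive test compounds in duplicate at ten concentrations (0.39 through 200 uM) for 72 hr. They are then formaldehyde-fixed, antibody-labelled for p53, Hoechst-stained and imaged, with activity fitted bidirectionally versus DMSO.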

In the case of `CC(C)COC(=O)c1ccccc1C(=O)OCC(C)C`, the AC50 in [1] was 85.7 µM (active); in assay [3], 87 µM (active); in assay [6] it was 53.7 µM (active); in assay [7], 108 µM (active); in assay [8], 76.2 µM (active); in assay [9], 63.2 µM (active). Further, the AC50 was 80 µM (active) in [11], 67 µM (active) in assay [12], 77.3 µM (active) in [14] and 84.7 µM (active) in [17]. Also, the call in assay [2], in assay [4], in assay [5], in assay [10], in [13] and in assay [15] was inactive. Besides, the compound was classed as inactive in assay [16] and in [18].
For `O=P(OCCCl)(OCCCl)OCCCl`, the outcome in assay [1], in [2], in assay [3], in assay [4], in assay [5] and in [6] was inactive. Besides, the result in assay [7], in assay [19], in assay [8], in [9], in [10] and in assay [14] was inactive. Moreover, the result in assay [15], in [16], in [20] and in [18] was inactive.
On to `[O-][Cl+]O`, for which the call in assay [2], in assay [7], in [19], in [8], in [10] and in assay [11] was inactive. In addition, the result in assay [12], in assay [13], in [15], in assay [20] and in [17] was inactive. Further, the AC50 in assay [3] was 70.7 µM (active); in assay [4], 73.3 µM (active); in assay [5], 93.6 µM (active); in assay [6], 62.5 µM (active); in assay [9], 97.5 µM (active); in assay [14], 66.5 µM (active). Besides, the AC50 in assay [16] is 110 µM (active); in assay [18] it was 157 µM (active).
For the compound `O=C(Nc1ccccc1)c1ccccc1I`, the AC50 in assay [1] is 49.7 µM (active); in assay [9], 61.8 µM (active). In addition, the result in assay [2], in assay [3], in assay [4], in assay [5], in assay [6] and in [7] was inactive. Besides, the result in [8], in [10], in [11], in assay [12], in assay [13] and in assay [14] was inactive. Further, the outcome in assay [15], in [16], in [17] and in [18] was inactive.
For the compound `N#CC(Br)Br`, the compound was classed as inactive in assay [1], in assay [2], in [6], in assay [8], in assay [11] and in [13]. The call in [15], in assay [16], in [17] and in [18] was inactive. For the same compound, the AC50 in [3] was 115 µM (active); in assay [4], 169 µM (active); in assay [5] it was 45.4 µM (active); in assay [7] it was 86.6 µM (active); in assay [9], 96.9 µM (active); in assay [10], 96.9 µM (active). Further, the AC50 in assay [12] was 73.6 µM (active); in assay [14], 88.8 µM (active).
As for `C[C@]12C=CC3=C4CCC(=O)C=C4CC[C@H]3[C@@H]1CC[C@@H]2O`, the compound was classed as inactive in assay [1], in assay [2], in assay [4], in assay [6], in [7] and in assay [8]. The call in [10], in assay [11], in assay [13], in assay [14], in [15] and in [16] was inactive. The compound was classed as inactive in [17] and in assay [18]. For the same compound, the AC50 was 26.1 µM (active) in [3], 32.7 µM (active) in [5], 21.7 µM (active) in assay [9] and 20.8 µM (active) in assay [12].
As for `CCOc1cccc(C2(N3CCN(c4ccccc4)CC3)CCC(C)CC2)c1` (stereo unspecified), the result in [2], in [3], in assay [4], in assay [5], in assay [6] and in assay [7] was inactive. In addition, the outcome in [19], in [8], in assay [9], in assay [10], in [11] and in assay [12] was inactive. In addition, the outcome in assay [13], in assay [14], in assay [15], in assay [16], in assay [20] and in assay [17] was inactive. For the same compound, the outcome in [18] was inactive.

The term AC50 denotes the midpoint of the concentration-response curve, whichever way the signal moves.
